The structures appear in SMILES notation. Records with an inconclusive call do not appear. The source made the active and inactive calls. Unless noted, the call rests on the fitted dose curve.

Potency data for 8 molecules are collected here from PubChem BioAssay (Tox21).

The nature of test [1]: Nuclear factor erythroid 2-related factor 2/antioxidant responsive element (Nrf2/ARE) small molecule agonists: luciferase reporter gene qHTS assay in human keratinocytes (AID 1919969). Further: nearly all actives have a fitted effect of over 35% in size. On the technique in general: A reporter such as luciferase makes a cellular process visible.
For test [2], the target named is Gonadotropin-releasing hormone receptor (Homo sapiens) (UniProt P30968). The test can be described thus: Human gonadotropin-releasing hormone receptor (GnRHR) small molecule agonists, calcium flux assay in GnRHR-HEK293 cells (AID 1920063). Further: nearly all actives have a fitted effect of over 35% in size. Further: potency means the concentration at half of the fitted maximal effect. The method, boiled down: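 Fluorescence kinetics (480 nm excitation, 540 nm emission; 3 min, 1 s steps) report calcium mobilisation in human GnRHR-HEK293 cells in agonist mode. Dye incubation: 1 h, 37 C.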
A general note: A change in cytosolic calcium serves as a functional read-out for many receptors and channels.

Test [3] concerns the target KiSS-1 receptor (Homo sapiens) (UniProt Q969F8). As to the kind of experiment: Human kisspeptin (KISS1R) small molecule agonists, calcium flux assay in KISS1R-HEK293 cells (AID 1920064; active means well fitted activation curve with a large enough effect in the repeat runs; further: potency means the concentration at half of the fitted maximal effect). The method, boiled down:
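Measures KISS1R agonism through calcium-sensitive dye fluorescence in stably transfected HEK293 cells, read for 3 min after pin-tool compound delivery; 15-point titrations in triplicate.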

The nature of test [4]: G protein-coupled receptor (GPCR) small molecule agonists, calcium flux assay: HEK293 wild type cell line counter screen (AID 1920065). Further: potency means the concentration at half of the fitted maximal effect. In short, it runs like this: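 Readout: fluorescence at 480 nm excitation/540 nm emission, sampled at 1 s intervals for 3 min. Cells had been cultured 18 h, then dye-loaded 1 h at 37 C before compound or ATP addition.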
Test [5] in a line: p53 small molecule agonists, cell-based qHTS assay with rat liver microsomes (AID 1963578). In short, it runs like this: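 Each plate received p53RE-bla cells, then compound, then rat liver microsomes and NADPH (both 0.5 mg/mL final). Plates were held 16 h at 37 C, and beta-lactamase activity was detected with LiveBLAzer over 2 h.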
Background: qHTS replaces the single test concentration by a dilution series.

Test [6] can be described thus: p53 small molecule agonists, cell-based qHTS assay with human liver microsomes: qHTS cell viability counter screen (AID 1963579). Further: nearly all actives have a fitted effect of over 45% in size. Further: potency means the concentration at half of the fitted maximal effect. The method, boiled down:
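Tox21 library compounds, delivered from DMSO stocks, were tested on p53RE-bla cells together with 0.5 mg/mL human liver microsomes and 0.5 mg/mL NADPH (final) over 16 h at 37 C; CellTiter-Glo luminescence served as the cytotoxicity measure.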

Test [7] can be described thus: p53 small molecule agonists, cell-based qHTS assay with rat liver microsomes: qHTS cell viability counter screen (AID 1963580). Further: nearly all actives have a fitted effect of over 45% in size. Further: potency means the concentration at half of the fitted maximal effect. The method, boiled down: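 Viability is assessed in parallel with the p53 reporter read: HCT-116 p53RE-bla cells receive compounds plus rat microsomes and NADPH (0.5 mg/mL final apiece), incubate 16 h at 37 C, and then CellTiter-Glo luminescence is recorded.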

Test [8] is described as follows: p53 small molecule agonists, cell-based qHTS assay (AID 1963582; active means well fitted activation curve with a large enough effect in the signal ratio in the repeat runs, not every such curve was filed as active; the % refers to the signal ratio). In short, it runs like this:
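Compounds are pin-transferred in DMSO onto p53RE-bla cells and incubated 16 h at 37 C. The B/G FRET beta-lactamase substrate is then applied for 2 h at RT and fluorescence recorded.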

The target of test [9] is 5-hydroxytryptamine receptor 2A (Homo sapiens) (UniProt P28223). As to the kind of experiment: 5-hydroxytryptamine receptor 2A (HTR2A) small molecule antagonists, cell-based qHTS assay (AID 1963586). Further: nearly all actives have a fitted effect of over 45% in size. The method, boiled down: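 Antagonist-mode intracellular calcium assay: DOI (4 nM) added after 5 min compound pre-incubation at room temperature to dye-loaded HTR2A-CHO cells. Fluorescence followed for 3 min, sampled every second.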

The target is the same in test [10]. The test can be described thus: 5-hydroxytryptamine receptor 2A (HTR2A) small molecule agonists, cell-based qHTS assay (AID 1963587). Further: nearly all actives have a fitted effect of over 30% in size. Further: potency means the concentration at half of the fitted maximal effect. The method, boiled down:
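CHO cells stably expressing human HTR2A, plated 18 h, loaded with calcium dye 1 h at 37 C. Agonist mode: compounds added and intracellular calcium fluorescence recorded kinetically for 2 min at 1 sec intervals.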

Test [11] concerns the target Muscarinic acetylcholine receptor M1 (Homo sapiens) (UniProt P11229). The test can be described thus: Cholinergic receptor muscarinic 1 (CHRM1) small molecule antagonists, cell-based qHTS assay (AID 1963588). Further: nearly all actives have a fitted effect of over 40% in size. Further: potency means the concentration at half of the fitted maximal effect. The method, boiled down:
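CHRM1-CHO calcium-flux assay, antagonist mode. Cells were seeded 18 h, dye-loaded 1 h at 37 C and given compound for 5 min at RT, then acetylcholine was added at 50nM. FDSS fluorescence was read 3 min; 15 concentrations, three runs.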

Test [12] shares this target. As to the kind of experiment: Cholinergic receptor muscarinic 1 (CHRM1) small molecule agonists, cell-based qHTS assay (AID 1963589). Further: nearly all actives have a fitted effect of over 35% in size. Further: potency means the concentration at half of the fitted maximal effect. The method, boiled down:
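Each compound was tested at 15 concentrations across three independent runs on dye-loaded CHO cells stably expressing human CHRM1, reading intracellular calcium fluorescence kinetically at 1 sec intervals.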

Test [13] has as its target D(2) dopamine receptor (Homo sapiens) (UniProt P14416). As to the kind of experiment: Dopamine D2 receptor (DRD2) small molecule agonists, cell-based qHTS assay (AID 1963594). Further: nearly all actives have a fitted effect of over 35% in size. The method, boiled down: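 HEK293 cells stably expressing human DRD2, pre-treated with PDE inhibitor Ro20-1724 (0.1 mM final) and compound 10 min at room temperature, then stimulated with NKH477 (200nM […]) for 30 min. cAMP read by HTRF (665/620 nm).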

The nature of test [14]: p53 small molecule agonists, cell-based qHTS assay with human liver microsomes (AID 1963577).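 Further: p53 response element beta-lactamase reporter cells with liver microsomes plus NADPH.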 The method, boiled down:
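Metabolically competent format: test substances, human liver microsomes and NADPH (both 0.5 mg/mL final) incubated with p53RE-bla cells 16 h at 37 C. Beta-lactamase reporter signal then quantified by fluorescence.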

Test [15] addresses Beta-2 adrenergic receptor (Homo sapiens) (UniProt P07550). The test can be described thus: Adrenergic beta2 receptor (ADRB2) small molecule antagonists, cell-based qHTS assay (AID 1963592). Further: nearly all actives have a fitted effect of over 50% in size. Further: potency means the concentration at half of the fitted maximal effect. In short, it runs like this: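 Cells (CHO, stable ADRB2 overexpression) incubated 18-20hr at 37C; compounds added from DMSO; agonist mix (1nM isoproterenol, 100uM IBMX, 25uM Ro-20-1724) added; 0.5hr RT; d2-cAMP and anti-cAMP-cryptate added; 1hr RT; 665/615 nm read.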

Test [16] has the same target. As to the kind of experiment: Adrenergic beta2 receptor (ADRB2) small molecule agonists, cell-based qHTS assay (AID 1963593).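 Further: CHO cells stably overexpressing human ADRB2.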 The method, boiled down: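 CHO cells stably over-expressing ADRB2 were plated overnight at 37C, then dosed with compounds plus a stimulation mix containing 100uM IBMX and 25uM Ro-20-1724 for 0.5hr at room temperature. cAMP was measured by HTRF competition, 1hr.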

Test [17] addresses D(2) dopamine receptor (Homo sapiens) (UniProt P14416). As to the kind of experiment: Dopamine D2 receptor (DRD2) small molecule antagonists, cell-based qHTS assay (AID 1963595; active means well fitted inhibition curve with a large enough effect in the signal ratio in the repeat runs, with a control signal flat; the % refers to the signal ratio). In short, it runs like this: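 DRD2-HEK293; 0.1 mM Ro20-1724; cpd 10 min RT; NKH477 200 nM + quinpirole 12 nM, 30 min RT; HTRF cAMP (cAMP-d2/anti-cAMP cryptate), 665/620 nm ratio after 1 h.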
Test [18] in a line: p53 small molecule agonists, cell-based qHTS assay: qHTS cell viability counter screen (AID 1963581). Further: nearly all actives have a fitted effect of over 45% in size. Further: potency means the concentration at half of the fitted maximal effect. The method, boiled down: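 In the same plates used for the p53 bla reporter, HCT-116 cells given compounds for 16 h at 37 C received CellTiter-Glo; luminescence was recorded 30 min later at room temperature.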
Test [19] in a line: cAMP Responsive Elements (CRE) small molecule agonists, cell-based qHTS assay (AID 1963590). The method, boiled down:
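Cell line: CRE-bla HEK 293T; medium DMEM/10% dialyzed FBS/0.1 mM NEAA/1 mM pyruvate/25 mM HEPES; 3 h compound exposure; beta-lactamase FRET readout after 2 h substrate loading at RT.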

A short description of test [20]: cAMP Responsive Elements (CRE) small molecule antagonists, cell-based qHTS assay (AID 1963591; active means well fitted inhibition curve with a large enough effect in the signal ratio in the repeat runs, not every such curve was filed as active; the % refers to the signal ratio). In short, it runs like this:
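Inhibition of NKH477-driven (0.25 uM final) CRE-beta-lactamase signal in HEK293T cells, 3 h compound exposure at 37 °C, detected by FRET substrate fluorescence.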

Chain of D(2) dopamine receptor (Homo sapiens) (P14416 whole entry, looked up): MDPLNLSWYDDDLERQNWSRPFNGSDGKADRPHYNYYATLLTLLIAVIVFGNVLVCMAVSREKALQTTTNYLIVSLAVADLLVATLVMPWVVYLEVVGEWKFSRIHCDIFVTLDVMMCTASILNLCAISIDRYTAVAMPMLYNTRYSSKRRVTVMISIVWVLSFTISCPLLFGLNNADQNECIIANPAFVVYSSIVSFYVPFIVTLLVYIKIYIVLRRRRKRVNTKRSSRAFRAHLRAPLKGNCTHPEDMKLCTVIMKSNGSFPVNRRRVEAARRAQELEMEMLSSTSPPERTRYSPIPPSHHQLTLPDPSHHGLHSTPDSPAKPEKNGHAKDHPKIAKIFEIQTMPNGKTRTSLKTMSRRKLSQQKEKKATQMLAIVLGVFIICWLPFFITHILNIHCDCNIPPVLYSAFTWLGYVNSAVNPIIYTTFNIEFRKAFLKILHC
Chain of 5-hydroxytryptamine receptor 2A (Homo sapiens) (P28223 whole entry, looked up): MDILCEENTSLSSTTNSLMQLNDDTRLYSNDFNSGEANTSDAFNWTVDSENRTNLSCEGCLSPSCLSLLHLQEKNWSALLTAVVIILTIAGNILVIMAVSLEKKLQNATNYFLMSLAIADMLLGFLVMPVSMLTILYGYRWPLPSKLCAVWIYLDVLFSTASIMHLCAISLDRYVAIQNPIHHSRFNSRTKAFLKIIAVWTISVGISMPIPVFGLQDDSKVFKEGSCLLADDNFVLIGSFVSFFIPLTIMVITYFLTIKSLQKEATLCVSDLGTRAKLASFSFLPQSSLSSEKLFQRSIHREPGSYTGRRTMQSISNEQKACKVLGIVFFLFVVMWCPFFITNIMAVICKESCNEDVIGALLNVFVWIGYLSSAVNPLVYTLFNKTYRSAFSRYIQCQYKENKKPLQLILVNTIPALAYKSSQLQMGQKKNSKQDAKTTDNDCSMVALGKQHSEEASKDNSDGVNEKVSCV
Chain of KiSS-1 receptor (Homo sapiens) (Q969F8 whole entry, looked up): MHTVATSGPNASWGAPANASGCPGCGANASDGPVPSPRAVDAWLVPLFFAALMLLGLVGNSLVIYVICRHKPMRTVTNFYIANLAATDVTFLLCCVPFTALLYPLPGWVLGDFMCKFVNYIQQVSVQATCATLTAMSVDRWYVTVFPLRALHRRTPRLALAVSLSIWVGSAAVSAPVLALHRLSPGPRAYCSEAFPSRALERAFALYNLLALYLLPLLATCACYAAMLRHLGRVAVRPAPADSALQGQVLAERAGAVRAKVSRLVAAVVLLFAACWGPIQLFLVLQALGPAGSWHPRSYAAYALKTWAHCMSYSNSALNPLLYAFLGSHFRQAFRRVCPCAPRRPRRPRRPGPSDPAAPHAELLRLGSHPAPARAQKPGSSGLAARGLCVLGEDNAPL
Chain of Muscarinic acetylcholine receptor M1 (Homo sapiens) (P11229 whole entry, looked up): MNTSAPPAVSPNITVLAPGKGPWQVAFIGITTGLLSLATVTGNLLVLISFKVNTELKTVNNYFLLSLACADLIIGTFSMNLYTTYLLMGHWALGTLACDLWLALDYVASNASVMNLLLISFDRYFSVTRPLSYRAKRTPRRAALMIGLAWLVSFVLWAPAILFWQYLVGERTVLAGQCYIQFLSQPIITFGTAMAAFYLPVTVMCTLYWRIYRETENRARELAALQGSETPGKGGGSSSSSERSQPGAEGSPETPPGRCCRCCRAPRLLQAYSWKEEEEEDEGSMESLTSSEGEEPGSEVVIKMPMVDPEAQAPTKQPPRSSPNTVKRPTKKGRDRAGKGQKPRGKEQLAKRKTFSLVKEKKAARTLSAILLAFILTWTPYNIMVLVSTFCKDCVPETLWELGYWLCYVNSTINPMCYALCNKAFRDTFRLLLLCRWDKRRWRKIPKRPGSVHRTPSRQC
Chain of Gonadotropin-releasing hormone receptor (Homo sapiens) (P30968 whole entry, looked up): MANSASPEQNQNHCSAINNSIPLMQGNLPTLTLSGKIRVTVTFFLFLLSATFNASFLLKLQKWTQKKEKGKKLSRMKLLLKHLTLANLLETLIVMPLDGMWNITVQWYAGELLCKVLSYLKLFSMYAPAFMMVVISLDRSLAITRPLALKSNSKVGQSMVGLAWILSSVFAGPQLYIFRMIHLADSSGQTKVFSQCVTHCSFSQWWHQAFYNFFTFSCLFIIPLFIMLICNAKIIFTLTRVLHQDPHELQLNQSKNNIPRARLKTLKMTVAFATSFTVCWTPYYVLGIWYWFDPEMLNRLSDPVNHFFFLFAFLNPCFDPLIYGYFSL
Chain of Beta-2 adrenergic receptor (Homo sapiens) (P07550 whole entry, looked up): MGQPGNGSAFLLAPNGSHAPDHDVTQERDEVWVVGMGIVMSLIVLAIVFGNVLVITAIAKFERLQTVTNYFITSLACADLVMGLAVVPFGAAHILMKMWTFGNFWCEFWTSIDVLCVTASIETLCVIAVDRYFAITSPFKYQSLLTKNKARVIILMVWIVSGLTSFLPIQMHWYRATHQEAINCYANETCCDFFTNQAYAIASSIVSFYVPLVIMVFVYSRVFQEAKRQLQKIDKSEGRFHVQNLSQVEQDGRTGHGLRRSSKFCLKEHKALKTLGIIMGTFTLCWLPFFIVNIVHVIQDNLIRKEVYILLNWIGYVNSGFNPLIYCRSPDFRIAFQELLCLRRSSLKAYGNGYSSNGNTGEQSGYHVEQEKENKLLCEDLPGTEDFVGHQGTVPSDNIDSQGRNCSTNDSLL

Consider `CCOC(=O)COc1ccc2c(C)c(CCN(CC)CC)c(=O)oc2c1Cl`, for which the Potency entry in [1], in test [2], in [3], in [4], in test [5] and in [6] was “inactive” each time. The Potency result in test [7], in test [8], in test [9], in test [10], in test [12] and in test [13] was “inactive” in each case. Also, in [11], the Potency is 2.59 µM (active).

`CCCC(=O)O[C@]1(C(=O)CCl)[C@@H](C)C[C@H]2[C@@H]3CCC4=CC(=O)C=C[C@]4(C)[C@@]3(F)C(=O)C[C@@]21C`: the Potency entry in test [1], in test [2], in test [3], in test [4], in [14] and in test [6] was “inactive” throughout. The Potency result in test [7], in test [8], in test [9], in [10], in test [11] and in test [12] was “inactive” each time. In addition, the Potency result in [15], in test [16] and in [17] was “inactive” each time.

With `CCCCCCCCCCCCCCCCCC[N+](C)(C)Cc1ccccc1`, the Potency entry in [1], in test [2], in test [3], in test [4], in [5] and in [9] was “inactive” throughout. The Potency entry in [12] and in [13] was “inactive” in each case. Besides, the Potency was 46.2 µM (active) in test [6]; 46.2 µM (active) in [7]; 20.6 µM (active) in test [18]; 0.19 µM (active) in [11]; 61.7 µM (active) in test [15].

Turning to `CC1C2CC(CC2C2CCCC(O)C2)C1(C)C` (stereo unspecified), the Potency result in [1], in [2], in test [3], in [4], in [14] and in [6] was “inactive” in each case. The Potency result in [18], in [8], in test [9], in test [10], in test [11] and in test [15] was “inactive” throughout. The Potency result in test [16], in test [13] and in test [17] was “inactive” each time.

Regarding `NC(CSCC(=O)O)C(=O)O` (stereo unspecified), the Potency result in test [1], in [2], in test [3], in test [4], in test [5] and in [6] was “inactive” each time. In addition, the Potency result in test [7], in test [18], in test [8], in test [9], in test [10] and in test [11] was “inactive” throughout. In addition, the Potency result in test [12], in test [19], in test [20], in test [15], in [13] and in [17] was “inactive” each time.

Turning to `CCCC(=O)OC[C@@H](OC(=O)CCC)[C@@H](OC(=O)CCC)[C@H](Cn1c2nc(=O)[nH]c(=O)c-2nc2cc(C)c(C)cc21)OC(=O)CCC`, the Potency result in [1], in test [14], in test [6], in test [7], in [18] and in test [9] was “inactive” in each case. Also, the Potency entry in test [11], in [15], in test [13] and in [17] was “inactive” throughout. For the same molecule, the Potency in test [2] was 7.56 µM (active); in test [3] it was 16.9 µM (active); in [4] it was 15.1 µM (active); in test [10] it was 23.9 µM (active); in test [12] it was 19 µM (active).

As for `CNS(=O)(=O)c1cc(C(=O)N2CCC(CCN3C4CCC3CC(n3c(C)nc5ccccc53)C4)(c3cccc(F)c3)CC2)c(Cl)cc1F` (stereo unspecified), the Potency entry in test [1], in test [2], in test [3], in test [4], in test [5] and in [6] was “inactive” each time. Moreover, the Potency entry in test [18], in test [10], in test [12], in test [15], in test [16] and in test [17] was “inactive” throughout.

With `COc1cc2c(cc1OC)[C@@H]1CC(=O)[C@@H](CC(C)C)CN1CC2`, the Potency entry in [1], in test [2], in test [3], in [4], in test [6] and in test [7] was “inactive” in each case. Besides, the Potency entry in test [18], in test [9], in [10], in test [11], in test [12] and in [19] was “inactive” in each case. Besides, the Potency result in test [16], in test [13] and in [17] was “inactive” each time.
